Most compounds without a hit are left out; they make up all but 4.6% or so of the library.
Wee1 stabilizer: human Wee1 degradation inhibition, primary screen | P30291 | HeLa Luc-Wee1K328M stability, luciferase luminescence; 100% = proteasome inhibitor MG132 effect | reporter increase, % at 5 µM | hit rate 1.2% among 220,000;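 active = activation above the mean of all tested compounds plus 3 SD, set per screening run, cut at about 8.8% in these data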;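 also: cells exposed to compound for 20 h before luminescence read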
hcDAF-12 act: activators of H. contortus DAF-12 nuclear receptor. HEK293 hcDAF-12 lit1-tk-luc reporter, luminescence; 0% DMSO, 100% Δ7-dafachronic acid. activation, % at 6.8 µM. hit rate 1.4% among 370,000;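 active = activation above the mean of all tested compounds plus 3 SD, cut at about 5.5% in these data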
ssDAF12 agonist: S. stercoralis DAF-12 activation, primary screen | activation, % at 6.8 µM | HEK293 ssDAF-12/GRIP1 lit1-tk-luc reporter, luminescence; % of 3 µM dafachronic acid response | hit rate 1% among 370,000 | AID 652126;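 active = activation above the mean over all tested compounds plus 3 SD, cut at about 0.9% in these data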
hgDAF12 agonist: activates the H. glycines DAF-12 receptor ligand-binding domain. HEK293 GAL4-hgDAF12 UAS-luciferase reporter, agonist luminescence; normalized to butyrate control. activation, % at 6.8 µM. hit rate 1.8% among 370,000. AID 687014;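 active = activation above a cutoff set at the mean of all screened compounds plus 3 SD, cut at about 10% in these data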
DAX1 inh-1: blocks DAX1 repression of SF-1 activated StAR promoter; HEK293T StAR-luciferase reporter, SF-1/DAX-1 repression relief; inhibition, % at 6.8 µM; hit rate 1.1% among 370,000; AID 652010;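 active = inhibition above the mean over all tested compounds plus 3 SD, cut at about 3.6% in these data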;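 also: higher inhibition means more luminescence from relief of DAX-1 repression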
DAX1 inh-2: inhibits human nuclear receptor DAX1; AID 504766; inhibition, % at 6.75 µM; P51843; HEK293 Gal4-DAX1 luciferase reporter, luminescence; hit rate 0.99% among 340,000;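 active = inhibition above the mean over all tested compounds plus 3 SD, cut at about 4.2% in these data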;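 also: inhibition shows as a rise in luminescence from relieved DAX1 repression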
Target sequence (P51843 207-470 limits assumed): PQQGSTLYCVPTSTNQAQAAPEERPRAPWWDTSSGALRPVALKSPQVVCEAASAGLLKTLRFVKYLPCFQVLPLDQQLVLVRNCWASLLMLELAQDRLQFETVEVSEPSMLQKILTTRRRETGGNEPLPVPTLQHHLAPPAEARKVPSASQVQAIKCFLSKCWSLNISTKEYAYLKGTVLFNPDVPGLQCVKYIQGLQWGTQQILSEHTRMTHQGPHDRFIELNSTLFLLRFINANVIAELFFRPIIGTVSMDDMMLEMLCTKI
LXRb hcDAF ctr: LXR-beta agonism as hcDAF-12 counter-screen; 3,400 tested, under 10 active; shares compounds with hcDAF-12 act; AID 743027; activation, % at 6.8 µM; HEK293 Gal4-LXR tk-luc reporter, luminescence, 24 h; normalized: DMSO 0%, positive control 100%;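 active = mean percent activation of the reporter above a cutoff set as the average over tested compounds plus their standard deviation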
Target sequence (P55055 whole entry, looked up, the tested form may be a part): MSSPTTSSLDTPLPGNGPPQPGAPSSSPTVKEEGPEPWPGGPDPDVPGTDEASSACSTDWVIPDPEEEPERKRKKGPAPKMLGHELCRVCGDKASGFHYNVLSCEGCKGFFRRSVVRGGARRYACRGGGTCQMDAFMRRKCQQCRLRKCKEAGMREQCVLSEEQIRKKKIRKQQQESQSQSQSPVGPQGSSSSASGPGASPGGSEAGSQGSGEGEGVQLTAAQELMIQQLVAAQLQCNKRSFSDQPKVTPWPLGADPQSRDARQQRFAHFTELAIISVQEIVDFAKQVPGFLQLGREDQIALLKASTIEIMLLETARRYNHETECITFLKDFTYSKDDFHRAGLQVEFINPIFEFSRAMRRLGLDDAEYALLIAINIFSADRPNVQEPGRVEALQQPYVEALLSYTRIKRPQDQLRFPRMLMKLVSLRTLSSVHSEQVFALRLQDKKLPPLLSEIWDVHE
hcDAF12 ag: hcDAF-12 agonism, confirmation assay; HEK293 hcDAF-12 lit1-tk-luc reporter, luminescence; % of Δ7-dafachronic acid response; activation, % at 6.8 µM; shares compounds with hcDAF-12 act; hit rate 61% among 3,400;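 active = mean activation across triplicate tests above the threshold derived from the earlier primary screen, cut at about 5.5% in these data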
Each line names hits and unclear results; the compound was inactive in the other large screens (follow-up assays come after a bar, where shown).

CC(c1cc(F)ccc1O)c1c[nH]c2ccccc12 (centres undefined)	hcDAF-12 act 6.7 (no result: Wee1 stabilizer, DAX1 inh-2) | LXRb hcDAF ctr inactive | hcDAF12 ag inactive
C/C(=N\Nc1nc2ccccc2[nH]1)c1ccc(C)o1	hcDAF-12 act 7.5, ssDAF12 agonist 2.2 | LXRb hcDAF ctr inactive | hcDAF12 ag 8.6
CCCCc1ccc(-c2noc(CCC(=O)NCC)n2)cc1	none (no result: Wee1 stabilizer, DAX1 inh-1, DAX1 inh-2)
Cn1ccnc1Sc1ccc(/C=N/NC(=O)c2ccccc2O)cc1[N+](=O)[O-]	hcDAF-12 act 9.5 | LXRb hcDAF ctr inactive | hcDAF12 ag 7.2
COc1ccc(NC(=O)C2(C)CCN2C(=O)Cc2ccc(Cl)cc2Cl)cc1OC (centres undefined)	none (no result: Wee1 stabilizer, DAX1 inh-2)
CC(C)c1ccc(/C=N/NC(=O)c2ccccn2)cc1	hcDAF-12 act 8.3, ssDAF12 agonist 1.0 | LXRb hcDAF ctr inactive | hcDAF12 ag 10
C[C@@H]1COc2cccc(NC3CC3)c2S(=O)(=O)N1	none (no result: Wee1 stabilizer, DAX1 inh-2)
Cc1cc(Nc2ccc(Br)cc2)nc(-c2ccccc2O)n1	none (no result: Wee1 stabilizer)
CCN(CC)CCCNc1nc2ccccc2c2[nH]c3ccc(OC)cc3c12	hcDAF-12 act 14, ssDAF12 agonist 3.6 (no result: Wee1 stabilizer) | LXRb hcDAF ctr inactive | hcDAF12 ag 16
Cc1cnc(NC(=O)c2cc3c(s2)CCCC3)s1	hcDAF-12 act 9.0 | LXRb hcDAF ctr inactive | hcDAF12 ag 7.0
COc1ccc(OCC2CN(C3CCCC3)S(=O)(=O)CCO2)cc1 (centres undefined)	none (no result: Wee1 stabilizer, DAX1 inh-2)
CCOc1ccc(-c2c(C)sc3nc[nH]c(=O)c23)cc1	none (no result: Wee1 stabilizer)
O=C(Nc1ccccc1)Nc1cccc(Cl)c1Cl	hcDAF-12 act 7.3 | LXRb hcDAF ctr inactive | hcDAF12 ag inactive
Cc1ccc(C(=O)/C=C/Nc2ccccc2C(N)=O)o1	hcDAF-12 act 9.3, hgDAF12 agonist 12 | LXRb hcDAF ctr inactive | hcDAF12 ag inactive
CC(=O)n1nc(-c2ccccc2)cc1-c1ccccc1	hcDAF-12 act 14, ssDAF12 agonist 1.6, hgDAF12 agonist 12, DAX1 inh-2 4.6 (no result: Wee1 stabilizer) | LXRb hcDAF ctr inactive | hcDAF12 ag 16
COc1ccc2c(=O)c(-c3nc(C)cs3)coc2c1	hcDAF-12 act 7.0, ssDAF12 agonist 1.1, hgDAF12 agonist 14, DAX1 inh-1 4.1 | LXRb hcDAF ctr inactive | hcDAF12 ag 14
C/C(=C\C(=S)Nc1ccccc1)Nc1ccccc1	hcDAF-12 act 9.6 | LXRb hcDAF ctr inactive | hcDAF12 ag 6.1
Cc1nc2ccc(NC(=O)c3cccnc3)cc2s1	none
O=C(O)c1cc2nc(-c3ccccc3)cc(-c3ccccc3)n2n1	none
O=C(Nn1cnnc1)c1cc(-c2ccccn2)nc2ccccc12	hcDAF-12 act 11, ssDAF12 agonist 1.3 | LXRb hcDAF ctr inactive | hcDAF12 ag inactive
O=C(CNC(=O)c1ccncc1)N/N=C/c1cc(Br)ccc1O	none
CC(C)NC(=O)c1ccc2c3n(nc2c1)-c1ccccc1CO3	hcDAF-12 act 6.9 (no result: Wee1 stabilizer) | LXRb hcDAF ctr inactive | hcDAF12 ag 8.1
Clc1nnc(N/N=C/c2ccccc2)c2ccccc12	hcDAF-12 act 7.3, ssDAF12 agonist 1.2 | LXRb hcDAF ctr inactive | hcDAF12 ag 11
O=C(Nc1ccc2c(c1)CCC2)c1cccc(OC(F)F)c1	hcDAF-12 act 7.4, ssDAF12 agonist 1.3, hgDAF12 agonist 11 (no result: Wee1 stabilizer, DAX1 inh-2) | LXRb hcDAF ctr inactive | hcDAF12 ag inactive
Cc1cccc(C)c1NC(=O)/C(C#N)=C/c1ccc(-c2ccc(C(=O)O)cc2)o1	hcDAF-12 act 7.0, DAX1 inh-2 4.3 (no result: Wee1 stabilizer) | LXRb hcDAF ctr inactive | hcDAF12 ag inactive
Cc1cc2c(cc1C)-c1nnnn1C(N1CCCCC1)C(=O)N2 (centres undefined)	none (no result: Wee1 stabilizer, DAX1 inh-2)
COc1ccc(CNC(=O)C[C@H]2C[C@H](C(=O)N3CCOCC3)[C@@]3(CCC4CCCC4)c4[nH]c5cc(CCC(=O)N(C)C)ccc5c4CCN3C2=O)cc1OC	none (no result: Wee1 stabilizer)
O=C(CSc1nnc2ccccn12)N1CCc2ccccc21	hcDAF-12 act 7.3, hgDAF12 agonist 13 | LXRb hcDAF ctr inactive | hcDAF12 ag 5.7
CC(C)c1ccc(-c2cc(C(=O)NN3CCN(C)CC3)c3ccccc3n2)cc1	hcDAF-12 act 7.3 | LXRb hcDAF ctr inactive | hcDAF12 ag 6.0
O=C(CNC(=O)c1ccccc1)OCc1nc2ccccc2s1	hcDAF-12 act 7.5, ssDAF12 agonist 1.0 | LXRb hcDAF ctr inactive | hcDAF12 ag 6.4
CCOC1CCCc2oc(-c3ccc(N(C)C)cc3)c(C(=O)OC)c21 (centres undefined)	none (no result: Wee1 stabilizer, DAX1 inh-2)
CCCn1c(C)cc(C(=O)CN2C(=O)c3ccccc3C2=O)c1C	hcDAF-12 act 9.7, ssDAF12 agonist 0.9, hgDAF12 agonist 11 (no result: Wee1 stabilizer) | LXRb hcDAF ctr inactive | hcDAF12 ag 12
Cc1cnc(C)c(Nc2nc(C(N)Cc3ccc(C(F)(F)F)cc3)cs2)n1 (centres undefined)	none (no result: Wee1 stabilizer, DAX1 inh-2)
CC(=O)OCc1nc2ccccc2s1	hcDAF-12 act 7.7, hgDAF12 agonist 12, DAX1 inh-1 4.0 | LXRb hcDAF ctr inactive | hcDAF12 ag 12
O=C1CCN(Cc2ccccc2)C=C1c1ccc2ccccc2c1	hcDAF-12 act 9.4, ssDAF12 agonist 1.0, hgDAF12 agonist 11 (no result: Wee1 stabilizer) | LXRb hcDAF ctr inactive | hcDAF12 ag 7.0
C(=N\Nc1ncnc2ccccc12)/c1ccccc1	hcDAF-12 act 8.4, ssDAF12 agonist 1.3, hgDAF12 agonist 15 | LXRb hcDAF ctr inactive | hcDAF12 ag 8.5
C=CCN(C(=O)[C@@H](C1CC1)[C@@H](O)c1ccc2ccccc2c1)c1ccccc1	none (no result: Wee1 stabilizer, DAX1 inh-2)
CC1(Oc2cccc(C#N)c2)CCN(Cc2csc3ccccc23)C1 (centres undefined)	none (no result: Wee1 stabilizer, DAX1 inh-2)
CCC1(C)Nc2ccccc2C(=O)N1O (centres undefined)	none
C/C(=N/NC(=O)Cc1cccs1)c1cccc([N+](=O)[O-])c1	none (no result: Wee1 stabilizer, DAX1 inh-2)
Cc1ccc(-c2cc3nc4c(c(=O)n3[nH]2)CCCC4)cc1	none
CC(C)c1ccc(C2c3[nH]c4ccccc4c3C[C@H]3C(=O)N(c4ccccc4C(=O)N4CCC[C@@H]4C(=O)O)C(=O)N23)cc1 (some centres undefined)	none (no result: Wee1 stabilizer)
O=C(c1ccc(-c2ccc([N+](=O)[O-])cc2)o1)N1CCCCC1	hcDAF-12 act 8.4, hgDAF12 agonist 17 | LXRb hcDAF ctr inactive | hcDAF12 ag inactive
Oc1cccc2ccc(/C=C/c3c(F)cccc3Cl)nc12	hcDAF-12 act 9.5, ssDAF12 agonist 2.0, hgDAF12 agonist 18, DAX1 inh-1 3.7 | LXRb hcDAF ctr inactive | hcDAF12 ag 9.6
N#Cc1c(NC(=O)c2ccccc2)sc2c1CCCCC2	hcDAF-12 act 7.0, ssDAF12 agonist 1.0, hgDAF12 agonist 13 | LXRb hcDAF ctr inactive | hcDAF12 ag 5.9
CCN(CC)C(=O)C1=C(C)N(Cc2ccc(F)cc2)C(=O)C(CC(=O)NCc2ccco2)C1 (centres undefined)	none (no result: Wee1 stabilizer)

Screening results from PubChem.
